Experimental findings from PubChem BioAssay are described below.

Structures are written as SMILES. Where “and” joins values, the source holds several entries; their conditions need not be identical. Equal entries are not always repeated. Calls of active or inactive are those of the source.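 How the source made its calls, unless noted: active means inhibition at or above 50% relative to wild type and mutant plate controls; inactive means inhibition below 50%.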

Experiment [1] is described as follows: inhibitors of TNFa-induced NFkB p65 translocation, primary screen, imaging, HUVEC, MLSMR starter and 10KST1 sets (AID 438;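 active means inhibition above 20% together with a positive visual image hit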;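 further: compound added about 3h40 before a 20 min TNFalpha stimulation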;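 on inhibition: signal is the nuclear over cytoplasmic p65 intensity ratio per well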). The following applies: HUVEC TNFa-induced p65 nuclear translocation; cell count: measured here: nuclei count (cytotoxicity indicator), at 2.08 µM; inhibition: at 2 µM, stronger effect = higher value, 0% TNFa-plus-vehicle, 100% no-TNFa wells.
A short description of experiment [2]: reduction of polyQ htt aggregates in cells – imaging, exon1htt(103Q)mCFP cells, high-content imaging, primary screen (AID 483;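 active means visual image review flags a hit and inhibition of aggregation exceeds 20%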;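 further: compound exposure lasted 3 days before fixation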;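 on nuclei count: percent of the per-plate median nuclei count of sample wells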). The following applies: exon1htt(103Q)mCFP cell line, aggregate imaging, at 2 µM; inhibition of aggregation: stronger effect = higher value; nuclei count: measured here: cell count, toxicity.
Experiment [3] in a line: endothelial E-selectin expression blockers – imaging, HUVEC, immunofluorescence, MLSMR starter and 10KST1 sets, primary screen (AID 487;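 active means visually confirmed hit in the image check and inhibition above 20%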;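 on inhibition: signal is fraction of cell area covered by stained E-selectin grains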;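 on nuclei count: 100% = median nuclei count of all wells on the same plate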). The settings on record: HUVEC TNFalpha-induced E-selectin immunofluorescence imaging, at 2 µM; inhibition: stronger effect = higher value; nuclei count: measured here: cell number, toxicity.
A short description of experiment [4]: Primary imaging screen for DUSP6 inhibitors that restore phospho-Erk in transfected HeLa cells, chemical complementation (AID 609;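 active means compounds giving at least 50% inhibition in the cell-based MKP-3 phosphatase rescue imaging test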;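 on inhibition: phospho-Erk level distribution per well compared with pooled transfected vehicle control wells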). The following applies: HeLa MKP-3 transfected, phospho-Erk imaging KS statistic, at 10 µM, cells stimulated with TPA for 15 min.
Experiment [5] has as its target Dual specificity protein phosphatase 6 (Homo sapiens) (UniProt Q16828). The description is as above. The following applies: HeLa MKP-3 transfected, phospho-Erk imaging KS statistic; at 10 µM; stronger effect = higher value; cells stimulated with TPA for 15 min.
Experiment [6] concerns the target Voltage-gated potassium channel subunit beta-2 (Rattus norvegicus) (UniProt P62483). Put plainly: inhibitors of rat Kvbeta2 reductase activity – biochemical, NADPH fluorescence, primary screen (AID 622;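 active means fluorescence slope higher than the sample average by over 3 SD, cut at about -0.22 in these data, passing the limit was not always enough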;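 further: slope of raw intensity against log time taken from 70 to 1610 s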). The following applies: recombinant KvBeta, 4-cyanobenzaldehyde reduction, at 10 µM, stronger effect = higher value.
For experiment [7] the target is unchanged. The experiment can be described thus: enhancers of rat Kvbeta2 NADPH turnover – biochemical, NADPH fluorescence, primary screen (AID 623;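 active means NADPH fluorescence slope more negative than the mean of all samples by about 3 SD, 99.7% confidence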;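 further: fluorescence intensity change per second fitted from 20 to 320 s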). The settings on record: Recombinant KvBeta, NADPH fluorescence decrease slope, 10 min; at 10 µM; stronger effect = lower value.
In experiment [8] the target is Alpha-2C adrenergic receptor (Homo sapiens) (UniProt P18825). The experiment can be described thus: compounds altering alpha2C-coupled GIRK flux – cell-based, HEK293 alpha2C/GIRK1/2, thallium flux, primary screen (AID 624;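 active means fluorescence slope after compound addition differing from the mean of all screened samples at 99.7% confidence, in either direction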;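 further: slope of fluorescence ratio to pre-addition baseline per second over 15 to 24 s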). The settings on record: thallium flux BTC fluorescence, at 10 µM, actives lie on both sides.
Experiment [9] can be described thus: inhibitors of larval lipid processing in zebrafish, primary screen, whole organism, PED6 fluorescence, gall bladder and intestine (AID 686;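 active means a full or partial loss of lipid-probe fluorescence in the fish gall bladder, intestine or both, judged by eye; inactive means no fluorescence loss, or compound toxic to the fish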;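 further: larvae 5 to 7 days old with five fish per well; signal comes from phospholipase A2 cleavage of quenched PED6 carried via bile; overnight exposure to compound and PED6 before scoring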). The settings on record: Zebrafish larvae PED6 lipid processing, fluorescence scoring; screened at 20 µM (by protocol).
Experiment [10] is described as follows: loss of swimming-algae plug formation – whole organism, Chlamydomonas reinhardtii, WT vs cilia-less mutant, absorbance, 96-well, primary screen (AID 463189).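 Further: 0% = wild type cc124 cells in DMSO and 100% = ciliumless bld1 mutant cells.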 The following applies: Chlamydomonas reinhardtii gravitaxis, OD600 absorbance, 2 days; at 10 µM; stronger effect = higher value.
A short description of experiment [11]: blockers of RIG-like receptor reporter activation – cell-based, Sendai virus stimulus, luciferase, 10K MLSCN set, TLR/RLR signaling modifier project, primary screen (AID 602276;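 active means inhibition at or above 50% at 10 µM; inactive means inhibition below 50%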;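 further: firefly luciferase from ISG56 promoter only with Renilla not read in this screen; 0% = Sendai virus plus DMSO and 100% = medium plus DMSO without virus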). The settings on record: HEK293 RL24 IRF3 luciferase reporter, at 10 µM, stronger effect = higher value. (In general: In a reporter assay the amount or activity of a reporter protein is the signal.)

Experiment [12] can be described thus: TLR3 IRF3 reporter activation blockers – cell-based, poly I:C stimulus, luciferase, 10K MLSCN set, primary screen (AID 602277;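 active means inhibition of the reporter signal at or above 50%; inactive means inhibition below 50%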). The following applies: HEK293-TLR3 RL24 IRF3 luciferase reporter, at 10 µM, stronger effect = higher value.
Where [13] appears, read: measured here: cell density z-score.
Setting [14] is: measured here: nuclear c-Myc green intensity z-score.
The mark [15] stands for this setting: measured here: nuclear pErk red intensity z-score, stronger effect = higher value.

Alpha-2C adrenergic receptor (Homo sapiens), sequence (P18825 whole entry, looked up): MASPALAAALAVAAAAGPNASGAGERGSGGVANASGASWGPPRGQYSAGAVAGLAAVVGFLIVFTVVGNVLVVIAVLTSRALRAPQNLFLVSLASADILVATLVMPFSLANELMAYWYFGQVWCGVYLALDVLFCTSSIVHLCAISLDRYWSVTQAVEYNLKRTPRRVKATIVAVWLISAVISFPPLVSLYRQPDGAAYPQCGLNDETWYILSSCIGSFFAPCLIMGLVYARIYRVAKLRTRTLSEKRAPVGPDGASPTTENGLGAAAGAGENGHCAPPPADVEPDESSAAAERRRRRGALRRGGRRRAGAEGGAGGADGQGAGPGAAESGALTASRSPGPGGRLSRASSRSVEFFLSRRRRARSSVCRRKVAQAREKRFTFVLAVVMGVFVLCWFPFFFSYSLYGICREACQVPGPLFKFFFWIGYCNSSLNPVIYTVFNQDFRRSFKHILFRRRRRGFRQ
Voltage-gated potassium channel subunit beta-2 (Rattus norvegicus), sequence (P62483 whole entry, looked up): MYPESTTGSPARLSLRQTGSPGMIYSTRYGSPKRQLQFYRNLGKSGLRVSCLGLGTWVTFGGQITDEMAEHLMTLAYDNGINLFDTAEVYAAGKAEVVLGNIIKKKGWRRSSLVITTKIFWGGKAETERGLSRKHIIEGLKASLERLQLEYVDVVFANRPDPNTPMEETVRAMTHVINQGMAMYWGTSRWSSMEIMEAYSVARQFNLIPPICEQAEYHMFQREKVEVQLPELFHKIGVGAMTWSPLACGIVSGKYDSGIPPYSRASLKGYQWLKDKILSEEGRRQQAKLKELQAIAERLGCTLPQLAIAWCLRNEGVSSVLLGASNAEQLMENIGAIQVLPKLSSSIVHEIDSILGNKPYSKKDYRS
Dual specificity protein phosphatase 6 (Homo sapiens), sequence (Q16828 whole entry, looked up): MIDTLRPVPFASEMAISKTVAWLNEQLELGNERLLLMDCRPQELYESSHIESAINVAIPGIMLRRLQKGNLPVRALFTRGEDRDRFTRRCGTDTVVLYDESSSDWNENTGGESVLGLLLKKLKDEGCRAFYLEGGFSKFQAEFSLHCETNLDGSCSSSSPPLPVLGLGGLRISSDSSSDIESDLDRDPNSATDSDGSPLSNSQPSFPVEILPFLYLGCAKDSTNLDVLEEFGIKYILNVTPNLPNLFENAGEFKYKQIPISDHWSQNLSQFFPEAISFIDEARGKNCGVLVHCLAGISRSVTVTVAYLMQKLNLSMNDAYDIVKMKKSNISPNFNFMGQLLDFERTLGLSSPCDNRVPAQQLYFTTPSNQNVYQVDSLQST

For the compound `C=C1[C@@H](C)C2[C@H](Cc3ccccc3)NC(=O)[C@]23OC(=O)CC[C@H](O)CCC[C@H](C)C/C=C/[C@H]3[C@@H]1O` (stereo partly drawn), the cell count in [1] stood at 573. In addition, the inhibition (in general, the relative decrease from the control value, in per cent) in experiment [1] is -22.6% (inactive); in experiment [3] it was -47.4% (inactive); in experiment [5], 5.42% (inactive); in [10] it was -3.13% (inactive); in [11], 7.56% (inactive); in experiment [12], 45.8% (inactive). The inhibition of aggregation in experiment [2] was 25.7% (inactive). Also, the nuclei count in experiment [2] was determined as 42.3%; in experiment [3], 104%. Moreover, the z-score in experiment [4] (setting [13]) is -1.85; in [4] (setting [14]), 0.937; in experiment [4] (setting [15]), 1.72. In addition, in [6], the fluorescence slope was -0.464 (inactive). Besides, the NADPH fluorescence slope in experiment [7] was -6.3e-05 (inactive). In experiment [8], the slope is 0.00486 (inactive). For the same compound, the compound was classed as inactive in [9].
With `Nc1nc2ccc(OC(F)(F)F)cc2s1`, in experiment [1], the cell count was determined as 540. Further, the inhibition in experiment [1] was -0.5% (inactive); in [3], -27.8% (inactive); in experiment [5] it was 36.7% (inactive); in experiment [10] it was 4.87% (inactive) and -11.8% (inactive); in experiment [11] it was -14.6% (inactive); in experiment [12], -58.1% (inactive). In addition, in experiment [2], the inhibition of aggregation was -1.7% (inactive). Moreover, the nuclei count in experiment [2] came to 86.1%; in experiment [3] it was 107%. Further, the values for the z-score in experiment [4] (setting [13]), in [4] (setting [14]) and in [4] (setting [15]) were 2.05, -1.62 and -0.877, respectively. For the same compound, in [6], the fluorescence slope is -0.427 (inactive). Further, the NADPH fluorescence slope in experiment [7] was 2.4e-05 (inactive). Also, the slope in experiment [8] is 0.00474 (inactive). Moreover, in experiment [9], the outcome was inactive.
Take `CCC(NC(C)C)C(O)c1ccc(O)c(O)c1` (stereo not drawn): the cell count in experiment [1] was 661. In addition, the inhibition was -7.3% (inactive) in [1]; -51.9% (inactive) in [3]; 7.39% (inactive) in experiment [5]; 14.5% (inactive) and 0.657% (inactive) in experiment [10]; 13.9% (inactive) in experiment [11]; 39.3% (inactive) in [12]. For the same compound, the inhibition of aggregation in [2] was 1% (inactive). Further, the nuclei count in experiment [2] is 109%; in experiment [3], 117%. Further, the z-score in [4] (setting [13]) was -1.1; in experiment [4] (setting [14]), -0.395; in experiment [4] (setting [15]), 0.461. Also, the fluorescence slope in experiment [6] is -0.492 (inactive). Besides, the NADPH fluorescence slope in experiment [7] is -5.8e-05 (inactive). Further, the slope in experiment [8] is 0.00513 (inactive). Besides, in experiment [9], the call was inactive.
With `O=C(O)Cc1cc(I)c(Oc2ccc(O)c(I)c2)c(I)c1`, in [1], the cell count turned out to be 625. The inhibition is 3.9% (inactive) in [1]; -92% (inactive) in [3]; 8% (inactive) in [5]; 22% (inactive) in experiment [10]; -15.1% (inactive) in [11]; -273% (inactive) in experiment [12]. In addition, the inhibition of aggregation in experiment [2] was 12.4% (inactive). The nuclei count in experiment [2] came to 103%; in [3], 123%. The z-score in experiment [4] (setting [13]) was 0.485; in experiment [4] (setting [14]), -0.133; in experiment [4] (setting [15]), 0.686. The fluorescence slope in experiment [6] was -0.541 (inactive). In addition, in [7], the NADPH fluorescence slope is -4.1e-05 (inactive). In addition, the slope in experiment [8] is 0.00612 (inactive). In addition, the compound was classed as inactive in experiment [9].
As to `O=C(c1cccc2ccccc12)N1CCC(N2CCN(c3ccccc3)CC2)CC1`, the cell count in [1] came to 373. Moreover, the inhibition was -1.4% (inactive) in experiment [1]; -64.1% (inactive) in experiment [3]; 13.2% (inactive) in [5]; 29.4% (inactive) in experiment [10]; 4.24% (inactive) in [11]; 21.4% (inactive) in [12]. Further, the inhibition of aggregation in [2] is 12.1% (inactive). Further, the nuclei count in experiment [2] came out at 95.9%; in [3], 81.4%. Moreover, the values for the z-score in experiment [4] (setting [13]), in experiment [4] (setting [14]) and in [4] (setting [15]) were 0.565, 1.38 and -0.642, respectively. Also, the fluorescence slope in [6] was -0.528 (inactive). For the same compound, the NADPH fluorescence slope in [7] is -1.2e-05 (inactive). Also, the slope in [8] was 0.00499 (inactive). For the same compound, in [9], the compound was classed as inactive.
For the compound `CN1C2C=C3C(C#N)=C(N)C(C#N)(C#N)[C@@H](c4ccc(Cl)cc4)[C@@H]3C1CC2` (stereo partly drawn), the cell count in [1] was 492. Moreover, the inhibition in experiment [1] is -3.5% (inactive); in [3] it was -63.9% (inactive); in [5], -2.47% (inactive); in experiment [10] it was 11.6% (inactive); in [11] it was 13.8% (inactive); in experiment [12], 29.9% (inactive). For the same compound, the inhibition of aggregation in [2] was 11.7% (inactive). Moreover, the values for the nuclei count in experiment [2] and in experiment [3] were 110% and 120%, respectively. The results for the z-score in [4] (setting [13]), in experiment [4] (setting [14]) and in [4] (setting [15]) were 1.1, -0.782 and 0.349, respectively. Also, in experiment [6], the fluorescence slope was -0.517 (inactive). The NADPH fluorescence slope in experiment [7] was -1.7e-05 (inactive). In [8], the slope was 0.00502 (inactive). Further, in experiment [9], the outcome was inactive.
In the case of `CCOC(=O)C1=C(C)N=C2SC(C)C(=O)N2C1c1cccc(F)c1` (stereo not drawn), the cell count in experiment [1] is 400. The inhibition in experiment [1] is -2.2% (inactive); in experiment [3], -10.3% (inactive); in [5], 5.42% (inactive); in experiment [10], -0.443% (inactive); in [11] it was 25.4% (inactive); in experiment [12], 20.1% (inactive). Besides, the inhibition of aggregation in experiment [2] was 9.9% (inactive). The values for the nuclei count in [2] and in [3] were 102% and 139%, respectively. The figures for the z-score in experiment [4] (setting [13]), in experiment [4] (setting [14]) and in [4] (setting [15]) were -0.692, 0.668 and 0.0738, respectively. Also, the fluorescence slope in experiment [6] is -0.448 (inactive). In [7], the NADPH fluorescence slope was -0.000135 (inactive). Moreover, the slope in [8] is 0.00424 (inactive). Also, the result in experiment [9] was inactive.
`CCN(CC)c1ccc(-c2nn3c(-c4cccnc4)nnc3s2)cc1`: in experiment [1], the cell count amounted to 508. The inhibition was -7.3% (inactive) in experiment [1]; -247% (inactive) in [3]; -6.06% (inactive) in experiment [5]; 128% (active) in experiment [10]; 49.1% (inactive) in experiment [11]; 7.63% (inactive) in experiment [12]. Besides, the inhibition of aggregation in experiment [2] was -31.1% (inactive). Also, the values for the nuclei count in experiment [2] and in experiment [3] were 10% and 120%, respectively. Besides, the values for the z-score in experiment [4] (setting [13]), in [4] (setting [14]) and in experiment [4] (setting [15]) were 0.463, -0.276 and 0.497, respectively. Moreover, the fluorescence slope in experiment [6] is -0.39 (inactive). In experiment [7], the NADPH fluorescence slope is -8.4e-05 (inactive). Further, the slope in experiment [8] is 0.00633 (inactive). For the same compound, the compound was called inactive in experiment [9].
For the compound `Cc1nc2c(c(=O)n1CC1CCCO1)c1nc3ccccc3nc1n2CC(C)C` (stereo not drawn), the cell count in experiment [1] was 460. Further, the inhibition is -4.3% (inactive) in [1]; -42.3% (inactive) in [3]; 9.42% (inactive) in [5]; 0.529% (inactive) in experiment [10]; 20.9% (inactive) in experiment [11]; 22.8% (inactive) in [12]. For the same compound, the inhibition of aggregation in [2] was 12.6% (inactive). For the same compound, the nuclei count in experiment [2] was 107%; in [3] it was 96.8%. Also, the z-score in [4] (setting [13]) is 1.43; in experiment [4] (setting [14]), 1.1; in [4] (setting [15]), -2.3. Further, the fluorescence slope in experiment [6] was -0.449 (inactive). Besides, the NADPH fluorescence slope in [7] was -6.4e-05 (inactive). For the same compound, the slope in experiment [8] was 0.00602 (inactive). The compound was classed as inactive in [9].
